From PubChem BioAssay (EPA / NIEHS)
Inconclusive results are not listed. The source made the active and inactive calls. The calls were made as follows: active = hit-call score of the fitted dose curve at least 0.9, where 1 is the maximum; inconclusive = response in the unintended direction; inactive = score below 0.9.

Target: Oxysterols receptor LXR-beta (Homo sapiens) (UniProt P55055)
Experiment: ATG_LXRb_TRANS: Attagene TRANS-FACTORIAL HepG2 Assay for human Liver X Receptor beta (LXRb) (AID 2282981)
Conditions: HepG2 Attagene TRANS GAL4-LXRb reporter, mRNA
Method: ATG_TRANS is a cell-based, multiplexed-readout assay that uses HepG2, a human liver cell line, with measurements taken at 24 hours after chemical dosing in a 24-well plate.ATG_LXRb_TRANS is one of 30 assay component(s) measured or calculated from the ATG_TRANS assay. It is designed to make measurements of mRNA induction, a form of inducible reporter, as detected with fluorescence intensity signals by Reverse transcription polymerase chain reaction (RT-PCR) and Capillary electrophoresis technology.Data from the assay component ATG_LXRb_TRANS was analyzed into 1 assay endpoint. This assay endpoint, ATG_LXRb_TRANS, was analyzed in the positive analysis fitting direction relative to DMSO as the negative control and baseline of activity. Using a type of inducible reporter, measures of mRNA for gain-of-signal activity can be used to understand the reporter gene at the transcription factor-level as they relate to the gene NR1H2. Furthermore, this assay endpoint can be referred to as a primary readout, because this assay has produced multiple assay endpoints where this one serves a reporter gene function. To generalize the intended target to other relatable targets, this assay endpoint is annotated to the nuclear receptor intended target family, where the subfamily is non-steroidal.
Human liver HepG2 cells are transiently transfected with multiple reporter transcription units (MRTUs) in 6-well plates using FuGene 6 reagent (Roche; 3 ml FuGene/1 mg DNA). The MRTU constructs are regulated by a cis-regulating element (promoter). […] A major difference between the CIS and TRANS system is that in CIS activities of endogenous TFs are measured, whereas the TRANS assay evaluates changes in activities of exogenous, chimeric NR-Gal4 proteins. […] At the end of 24 hour incubation, total RNA was isolated using TriZol reagent (Invitrogen). The isolated RNA is then reverse-transcribed using oligo(dT) primer and Mo-MLV reverse transcriptase (Invitrogen) with DNAse I (Ambion) treatment for 30 min. The one-tenth of the produced cDNA was amplified by PCR using Taq DNA polymerase (Invitrogen) and two reporter sequence-specific primers. The PCR products were fluorescently labeled by primer extension with 6-arboxyfluorescein (6-FAM) 5'-labeled reporter sequence-specific primer (2 min at 95 C, 20 s at 68 C and 10 min at 72 C) and these products were digested with 5U of HpaI (New England Biolabs) for 2h at 37 C. The fragments were purified using Qiaquick PCR columns (Qiagen), analyzed on an ABI 3130xL genetic analyzer (Applied Biosystems) with peak positions identified by using a set of X-rhodamine (ROX)-labeled MapMarker1000 molecular weight standards (BioVentures). The raw capillary electrophoresis data was processed using Attagraph software (Attagene).

Sequence of Oxysterols receptor LXR-beta (Homo sapiens) (P55055 whole entry, looked up): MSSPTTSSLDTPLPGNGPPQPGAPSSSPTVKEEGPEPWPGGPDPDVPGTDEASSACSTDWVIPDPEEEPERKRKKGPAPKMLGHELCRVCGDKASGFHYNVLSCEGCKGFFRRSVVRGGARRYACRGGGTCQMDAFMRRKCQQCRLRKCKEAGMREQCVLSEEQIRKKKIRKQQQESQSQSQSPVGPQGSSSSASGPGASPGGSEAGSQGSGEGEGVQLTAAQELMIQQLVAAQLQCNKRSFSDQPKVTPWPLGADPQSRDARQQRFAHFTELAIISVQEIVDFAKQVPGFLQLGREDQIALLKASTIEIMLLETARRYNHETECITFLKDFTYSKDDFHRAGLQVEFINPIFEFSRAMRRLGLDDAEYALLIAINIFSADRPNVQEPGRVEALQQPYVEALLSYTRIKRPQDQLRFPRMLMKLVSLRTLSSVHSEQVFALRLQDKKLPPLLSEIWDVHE

| Compound | outcome |
| --- | --- |
| CCCSc1ccc2nc(NC(=O)OC)[nH]c2c1 | inactive |
| OCCOCCN1CCN(C2=Nc3ccccc3Sc3ccccc32)CC1 | inactive |
| CCCCCCCC(=O)OCC(O)CO (stereo not given) | inactive |
| CCO/C=C1\N=C(c2ccccc2)OC1=O | inactive |
| CC(C=O)Cc1ccc(C(C)(C)C)cc1 (stereo not given) | inactive |
| C=C(C)[C@H]1CC=C(C)C(=O)C1 | inactive |
| CC(=O)O[C@@H]1C[C@@H]2CC[C@@]1(C)C2(C)C | inactive |
| Nc1ccc(NCCO)c([N+](=O)[O-])c1 | inactive |
| CCOc1ccc(NC(=O)CC(C)=O)cc1 | inactive |
| Cc1cc(C)nc(NS(=O)(=O)c2ccc(N)cc2)n1 | inactive |
| Cc1cc(=O)oc2cc(N(C)C)ccc12 | inactive |
| Nc1ccn([C@H]2CS[C@@H](CO)O2)c(=O)n1 | inactive |
| CC1(C)O[C@@H]2C[C@H]3[C@@H]4CCC5=CC(=O)C=C[C@]5(C)[C@@]4(F)[C@@H](O)C[C@]3(C)[C@]2(C(=O)CO)O1 | inactive |
| C=CCCC(=O)/C=C/C1C(C)=CCCC1(C)C (stereo not given) | inactive |
| O=C(O)c1cc(C(=O)O)cc([N+](=O)[O-])c1 | inactive |
| CC(=O)c1c(C)c([N+](=O)[O-])c(C(C)(C)C)c([N+](=O)[O-])c1C | inactive |
| C#CC(C)(O)CC(C)C (stereo not given) | inactive |
| CCc1cc(C(C)(C)C)c(O)c(C(C)(C)C)c1 | inactive |
| CCCCCCCCSCCO | inactive |
| CCC1(C)NC(=O)NC1=O (stereo not given) | inactive |

| Compound | outcome |
| --- | --- |
| CCC(=O)O[C@@H]1C[C@H]2CC[C@]1(C)C2(C)C | inactive |
| c1ccc(Oc2ccccc2)cc1 | inactive |
| CCCCC(CC)COC(=O)c1ccc(O)cc1 (stereo not given) | inactive |
| O=C1c2ccccc2C(=O)c2c(O)ccc(O)c21 | inactive |
| CCCCOC(=O)CCCCCCCC(=O)OCCCC | inactive |
| c1ccc(CCc2ccccc2)cc1 | inactive |
| CC(C)CC(C)CC(O)CC(C)C (stereo not given) | inactive |
| c1ccc(CN(Cc2ccccc2)Cc2ccccc2)cc1 | inactive |
| Cc1ncc[nH]1 | inactive |
| COc1ccc(CCO)cc1 | inactive |
| BrCc1cccc(Oc2ccccc2)c1 | inactive |
| C=Cc1ccncc1 | inactive |
| CC(=O)CC(=O)Nc1ccc(C)cc1C | inactive |
| CC(C)C[C@H](NC(=O)OCC1c2ccccc2-c2ccccc21)C(=O)O | inactive |
| CCCC(O)C(O)CO (stereo not given) | inactive |
| CCCC(C)C(O)CC (stereo not given) | inactive |
| CCCCCCOCCOCCO | inactive |
| CC(=O)O[C@H]1C[C@@H]2CC[C@@]1(C)C2(C)C | inactive |
| C=CC(=C)CCCC(C)(C)OC(C)=O | inactive |
| CCCCCCOC(=O)C(C)C | inactive |
